Values joined by “and” are separate entries in the source; they are usually repeats but may differ in a detail not shown here. Equal entries are not always repeated. Inconclusive results are not listed. Active and inactive are the calls of the source. Calls come from the whole dose curve.

Retinoic acid receptor RXR-alpha (Homo sapiens), sequence (P19793 whole entry, looked up): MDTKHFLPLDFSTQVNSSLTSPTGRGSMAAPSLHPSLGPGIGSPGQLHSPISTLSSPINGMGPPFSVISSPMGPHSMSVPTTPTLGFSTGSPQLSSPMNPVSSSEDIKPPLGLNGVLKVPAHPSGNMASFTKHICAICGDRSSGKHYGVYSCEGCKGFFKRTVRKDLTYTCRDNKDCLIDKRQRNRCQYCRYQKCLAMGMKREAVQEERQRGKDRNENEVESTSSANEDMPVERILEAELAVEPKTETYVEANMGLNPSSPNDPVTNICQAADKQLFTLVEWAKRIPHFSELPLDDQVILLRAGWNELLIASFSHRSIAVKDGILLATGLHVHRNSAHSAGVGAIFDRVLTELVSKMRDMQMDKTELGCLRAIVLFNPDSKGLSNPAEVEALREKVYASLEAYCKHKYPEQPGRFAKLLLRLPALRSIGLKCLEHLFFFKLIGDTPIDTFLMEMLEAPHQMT

Test system in one test: not listed separately
The experiment in a line: qHTS assay for small molecule agonists of retinoid X receptor alpha signaling (AID 588544). The conditions noted are these: HEK293T RXRa-UAS-bla, beta-lactamase reporter, 18 h; 530 nm emission.
For `O=[N+]([O-])c1ccc(NCCO)c(OCCO)c1`, the max response came to 4.58%.
Regarding `ClC/C=C/CCl`, the max response is -8.83%.
On to `Cc1cscn1`, for which the max response was -3.55%.
As to `CCCCCCCN`, the max response was -16.2%.
`CC(C)(O)CCC(C)(C)O`: the max response was -8.68%.
With `Nc1cccc(S(=O)(=O)O)c1`, the max response is 8.69%.
In the case of `O=Cc1c(Cl)cccc1Cl`, the max response was 3.02%.
Turning to `Oc1c(Cl)ccc(Cl)c1Cl`, the max response is 2.14%.
Regarding `COC(=O)CCCC(=O)OC`, the max response was -5.09%.
On the same count and under the same terms, the value for `O=c1[nH][nH]c(=O)c2cc([N+](=O)[O-])ccc12` was -1.84%; that for `C=Cc1ccccn1` was -16.6%.
Regarding `Nc1ccc([N+](=O)[O-])c(N)c1`, the max response is -12.6%.
On to `Nc1cccc(N)c1`, for which the max response was determined as 0.0667%.
For `CSc1ccc(C=O)cc1`, the max response is -15.5%.
Take `Cc1ccc([N+](=O)[O-])c(N)c1`: the max response was found to be 3%.
Still for that read-out and setting: to `COc1ccc(N)c(OC)c1` belongs -3.88%; to `C=CCCCC`, -12.2%.
As to `C=CC(=O)NC(C)C`, the max response is -3.51%.
Consider `C/C(C=O)=C/c1ccccc1`, for which the max response was -15.6%.
Take `CCCCCCCCN`: the max response is -7.59%.
Still for that read-out and setting: the value for `C=CCCC` was -12.1%; that for `C=CCCCCCC` was -14%.
Consider `Cc1ccccc1C=O`, for which the max response was -10.4%.
Same read-out and setting: the value for `CCN(CC)c1cccc(O)c1` was -9.19%; that for `Cc1c(N)cccc1N` was -3.37%.
Still for that read-out and setting: to `CC(=C/C=C/C(C)=C/C=C/C=C(C)/C=C/C=C(C)/C=C/C(=O)O)/C=C/C(=O)O` belongs -15.4%.
As to `Fc1ccccc1`, the max response is -11.1%.
Still for that read-out and setting: the value for `NC(=S)NNC(N)=S` was -14.7% and -3.73%.
Take `CCNc1cc(O)ccc1C`: the max response was -5.56%.
The same measure, in the same setting: the value for `Cc1ccc(C#N)cc1` was 3.27%; that for `c1ccc2n[nH]nc2c1` was -15.8%; that for `Nc1cccc2c(=O)[nH][nH]c(=O)c12` was -4.82%.
As to `Cc1c(N)cccc1[N+](=O)[O-]`, the max response was -2.78%.
On to `O=C1OC(=O)c2c(Br)c(Br)c(Br)c(Br)c21`, for which the max response is -2.51% and -8.84%.
`CCCCC/C=C/C=C/C=O`: the max response is -6.95% and 20%.
`O=Cc1cccc(Br)c1`: the max response amounted to 0.636%.
The same measure, in the same setting: to `O=Cc1ccc(CO)o1` belongs -13.3%; to `C=CCn1c(=O)n(CC=C)c(=O)n(CC=C)c1=O`, -13.5%.
Same read-out and setting: the value for `CCCCCCCCCCCCC1CO1` (stereo not given) was -5.24%; that for `Cc1ccc(C(=O)O)cc1` was 4.67%.

Another test addresses Retinoic acid receptor RXR-alpha (Homo sapiens) (UniProt P19793). The description is as above. The conditions noted are these: HEK293T RXRa-UAS-bla, beta-lactamase reporter, 18 h; series mostly up to 76.7 µM.
With `O=[N+]([O-])c1ccc(NCCO)c(OCCO)c1`, the call was inactive.
For the molecule `ClC/C=C/CCl`, the result was inactive.
`Cc1cscn1`: the molecule was classed as inactive.
`CCCCCCCN`: the call was inactive.
The same measure, in the same setting: to `CC(C)(O)CCC(C)(C)O` belongs “inactive”; to `Nc1cccc(S(=O)(=O)O)c1`, “inactive”; to `O=Cc1c(Cl)cccc1Cl`, “inactive”.
In the case of `Oc1c(Cl)ccc(Cl)c1Cl`, the result was inactive.
`COC(=O)CCCC(=O)OC`: the molecule was called inactive.
With `O=c1[nH][nH]c(=O)c2cc([N+](=O)[O-])ccc12`, the result was inactive.
For `C=Cc1ccccn1`, the call was inactive.
Turning to `Nc1ccc([N+](=O)[O-])c(N)c1`, the molecule was called inactive.
`Nc1cccc(N)c1`: the molecule was called inactive.
Still for that read-out and setting: to `CSc1ccc(C=O)cc1` belongs “inactive”; to `Cc1ccc([N+](=O)[O-])c(N)c1`, “inactive”.
Consider `COc1ccc(N)c(OC)c1`, for which the call was inactive.
On to `C=CCCCC`, for which the molecule was called inactive.
Same read-out and setting: to `C=CC(=O)NC(C)C` belongs “inactive”; to `C/C(C=O)=C/c1ccccc1`, “inactive”; to `CCCCCCCCN`, “inactive”.
In the case of `C=CCCC`, the call was inactive.
Same read-out and setting: the value for `C=CCCCCCC` was “inactive”; that for `Cc1ccccc1C=O` was “inactive”.
Regarding `CCN(CC)c1cccc(O)c1`, the molecule was classed as inactive.
Regarding `Cc1c(N)cccc1N`, the outcome was inactive.
Turning to `CC(=C/C=C/C(C)=C/C=C/C=C(C)/C=C/C=C(C)/C=C/C(=O)O)/C=C/C(=O)O`, the result was inactive.
Turning to `Fc1ccccc1`, the molecule was called inactive.
On to `NC(=S)NNC(N)=S`, for which the result was inactive.
Still for that read-out and setting: the value for `CCNc1cc(O)ccc1C` was “inactive”.
For `Cc1ccc(C#N)cc1`, the molecule was classed as inactive.
Regarding `c1ccc2n[nH]nc2c1`, the result was inactive.
Take `Nc1cccc2c(=O)[nH][nH]c(=O)c12`: the call was inactive.
Regarding `Cc1c(N)cccc1[N+](=O)[O-]`, the call was inactive.
Turning to `O=C1OC(=O)c2c(Br)c(Br)c(Br)c(Br)c21`, the molecule was classed as inactive.
On the same count and under the same terms, the value for `CCCCC/C=C/C=C/C=O` was “inactive”; that for `O=Cc1cccc(Br)c1` was “inactive”; that for `O=Cc1ccc(CO)o1` was “inactive”.
`C=CCn1c(=O)n(CC=C)c(=O)n(CC=C)c1=O`: the molecule was called inactive.
For the molecule `CCCCCCCCCCCCC1CO1` (stereo not given), the result was inactive.
For the molecule `Cc1ccc(C(=O)O)cc1`, the molecule was classed as inactive.

These data come from PubChem BioAssay (NCATS).
